Screens from PubChem.
RE007 growth inh = less growth of the S. pombe RE007 Vpr strain. S. pombe RE007 Vpr strain, BacTiter-Glo ATP luminescence, 24 h. Potency, µM (titrated, usually from 92.2 µM), for the others: top-dose activity change, negative = less growth, hits mostly inhibitors. hit rate 0.21% among 360,000; active = well fitted falling curve with a large enough effect; inconclusive = small, poorly fitted or top-dose-only effect; inactive = no such curve, though single readings can be large or run the other way; note: nearly all actives have a fitted effect of over 50% in size
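Fission yeast RE007 carrying one integrated HIV-1 vpr copy, seeded at OD 0.01 in PMG+AL medium with 23 nL pinned compound. Grown 24 h at 30 degrees; viability read by BacTiter-Glo luminescence after 5 min.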
FMDV inh = foot and mouth disease virus antiviral activity. FMDV antiviral cell-based qHTS. Potency, µM (titrated, usually from 57.9 µM), for inactives: at the highest dose activity change, negative = inhibition, hits mostly inhibitors. hit rate 1.2% among 410,000. AID 1159524; calls by dose curve; tested in HEK293T cells; note: read-out not given here; nearly all actives have a fitted effect of over 45% in size
HCV inh = blocks hepatitis C virus. Huh7.5.1 HCVcc-Cre infection, luciferase reporter, 44 h. Potency, µM (highest dose often 41.8 µM), for inactives: top-dose activity change, negative = inhibition, hits mostly inhibitors. hit rate 3.4% among 340,000
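Antiviral activity was scored by luciferase reporter output from cells infected with HCVcc-Cre (~0.5 moi) in presence of compound, 44 h infection period, cells seeded 1,000/well 4 h prior.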
MARV entry inh = Marburg virus entry inhibition; Marburg virus pseudotyped entry inhibition, cell reporter; Potency, µM (highest dose often 37.8 µM), for inactives: at the highest dose activity change, negative = inhibition, usual class: inhibitors; AID 540276; hit rate 1.8% among 300,000; calls by dose curve; tested in HEK293 cells
LASV entry inh = Lassa virus entry inhibition. Lassa virus pseudotype entry inhibition, cell reporter. Potency, µM (doses to about 37.9 µM), without a hit: at the top dose activity change, negative = inhibition, usual class: inhibitors. hit rate 1.2% among 300,000. AID 540256; calls by dose curve; tested in HEK293 cells; note: nearly all actives have a fitted effect of over 50% in size
Sm TGR block = inhibitors of Schistosoma mansoni thioredoxin glutathione reductase. Potency, µM (highest dose often 114 µM), for the others: at the highest dose activity change, negative = inhibition, hits mostly inhibitors. Q962Y6. purified TGR, DTNB reduction, TNB absorbance 405 nm. AID 485364. hit rate 3% among 360,000; note: nearly all actives have a fitted effect of over 60% in size
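First, TGR (20 nM dispensed) and NADPH were mixed with compound. Second, a 15 min room-temperature incubation followed. Third, further NADPH and then DTNB were added to start the reaction. Finally, TNB absorbance was monitored kinetically.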
Starred values were filed as active, the others as inactive; ? = inconclusive; · = not tested or not shown; ! = not active in a repeat; [ ] = another dose, or the depositor's remark. Shown are actives, neighbours in structure and some others; about 7.2% of the full set was active somewhere. Unless noted, calls come from the whole dose curve; as a rule, active = well fitted curve in the direction sought with a large enough effect; inconclusive = small, poorly fitted or top-dose-only effect, or another doubt; inactive = no such curve, though single readings can be large; an effect the other way counts as inactive or inconclusive. % is set by controls: 0 for no effect and ±100 for the full control effect; potency is the fitted concentration of half-maximal effect.

SMILES	RE007 growth inh	FMDV inh	HCV inh	MARV entry inh	LASV entry inh	Sm TGR block
CCOC(=O)c1ccccc1NS(=O)(=O)c1ccc(OCC)cc1	-7%	-18%	?	?	2.6µM*	5%
CC(C)=CCC1=C(OCC(=O)O)C(=O)c2ccccc2C1=O	?	?	-5%	·	·	10µM*
CCOC(=O)c1c2n(c3c(NCc4ccccc4)ncnc13)CCCC2	-7%	-21%	5µM*	?	-28%	6%
CCNc1ccc(C(=O)OCC)cc1NC(=O)c1cccc(N(C)C)c1	0%	·	?	?	-25%	-11%
CCC(=O)Nc1cccc(NC(=S)NC(=O)c2cccs2)c1	-5%	25%	2%	?	?	25µM*
COc1ccc(CNc2nc3ccccc3s2)cc1OC	-22%	-15%	11µM*	?	-20%[46.1 µM]	-21%
COc1ccccc1NS(=O)(=O)c1cc(NC(=O)c2cccs2)ccc1N1CCCC1	-19%	51%	?	?	12µM*	-25%
O=C(c1cccc(F)c1)N1CCC[C@@]2(CCN(Cc3nccs3)C2)C1	·	-15%	·	·	·	·
CN(C)c1ccc(C(=O)/C=C/c2ccccc2)cc1	-18%	9%	-10%	?	?	5%
Cc1ccccc1C(=O)N1CCN(c2ccc(NC(=O)c3ccc4c(c3)OCCO4)cc2)CC1	0%	7.1µM*	8.9µM*	5µM*	?	12%
CCOC(=O)c1c(NC(=O)C(Sc2ccccc2)c2ccccc2)sc(C(=O)N(C)C)c1C (configuration not stated)	9%	0%	?	?	16µM*	-11%
CCOc1ccc(NC(=O)N2CCC(N3CCCCC3)CC2)cc1	·	-9%	·	?	20%[46.1 µM]	-3%
COc1ccc(O)c(CN2CCC3(CCC(CNC(=O)c4ccco4)O3)CC2)c1 (configuration not stated)	·	-11%	·	·	·	·
O=C1CCCc2c1cc(C(=O)Nc1ccc(Br)cn1)c(=O)n2-c1ccccc1	-6%	6%	-19%	-24%[46.1 µM]	7%	18µM*
Oc1c(C(Nc2ccccn2)c2cccnc2)cc(Cl)c2cccnc12 (configuration not stated)	?	-25%	?	?	?	4.5µM*
Cc1ccc(S(=O)(=O)N2CCN(c3ccc(C(F)(F)F)cc3[N+](=O)[O-])CC2)cc1	7%	?	?	8.9µM*	?	0%
CCOc1ccc(-c2cc(C(=O)O)c3ccccc3n2)cc1	-23%	?	-4%	21µM*	12µM*	-20%
CC(C)c1c(C(=O)NCC2(N3CCCCC3)CCCC2)cnn1-c1nccc(-c2ccco2)n1	·	1%	·	·	·	·
COc1cc(C(=O)OCC(=O)NCc2ccco2)cc(OC)c1OC	-1%	-29%	-9%	?	2%	45µM*
COc1c(O)cc2c(c1O)C1OC(CO)C(O)C(O)C1OC2=O (configuration not stated)	0%[18.4 µM]	-16%	17%	·	·	0%
COc1ccc(CCNC(=O)c2ccc(Cn3c(=O)c4ccccc4n(Cc4cccc(C)c4)c3=O)cc2)cc1OC	·	-22%	·	-1%[46.1 µM]	?	4%
O=C1C(=O)c2ccccc2C(O)=C1c1cccc([N+](=O)[O-])c1	-26%	40µM*	-17%	5.6µM*	3.5µM*	9%
COc1cccc(N2CCN(C(=O)C3CCCN(S(=O)(=O)c4cccc5nsnc45)C3)CC2)c1 (configuration not stated)	·	-24%	·	?	?	-5%
CC(CCN1CCc2nc(-c3ccccc3)c(-c3ccccc3)cc2C1)=NO[C@H](C)CN1CCCCc2nc(C)c(C)cc21	·	·	·	25%[14.2 µM]	·	·
O=C(Oc1ccc([N+](=O)[O-])cc1)c1cc(-c2ccccc2)nc2ccccc12	-8%	20µM*	2%	1%	5%	26%
SMILES	RE007 growth inh	FMDV inh	HCV inh	MARV entry inh	LASV entry inh	Sm TGR block
CN(c1ccc(C(=O)Nc2ccc(Cl)cn2)cc1)S(=O)(=O)c1ccccc1	5%	?	11µM*	·	·	12%
Cc1ccc(NC(=O)CSc2nc(-c3cccs3)cc(C(F)(F)F)n2)cc1C	·	-24%	·	?	?	16%
Cc1ccc(-c2c(C#N)c(N)nc3c2CCCCC3)o1	10%	0%	5%	8%	1%	-24%
CCO[C@H](c1cc(OC)cc([N+](=O)[O-])c1OC)[C@H](C)/C=C\CC(=O)OC	·	·	·	1%[14.2 µM]	·	·
OCCCc1nc2n(n1)C(c1ccccc1)C=C(c1ccc(F)cc1)N2 (configuration not stated)	-13%	-20%	11µM*	7%	-1%	20µM*
CC(C)(C)C1CCC(=NNC(=O)c2cc3c(s2)CCCC3)CC1 (configuration not stated)	17%	-11%	46%	-29%	?	-10%
CCOc1cc(-c2nccc3cc(OC)c(OC)cc23)cc(OCC)c1OCC	-22%	?	?	13µM*	?	1%
CCOc1cc(CNCCSc2nnnn2C)cc(Br)c1OCc1ccc(F)cc1	0%	?	?	?	?	-1%
CC1(N2CCOCC2)CC2(O)C(=[N+]1[O-])CCc1c2no[n+]1[O-] (configuration not stated)	5%	0%	6%	-1%	5%	32µM*
COC(=O)C1=C(C(=O)OC)C(c2cc(Cl)ccc2O)c2sc(=O)[nH]c2S1 (configuration not stated)	-13%	1%	-2%	-16%	-3%	40µM*
CCCCN1C(=O)c2[nH]nc(-c3ccccc3O)c2C1c1ccc(OCc2ccccc2)c(OC)c1 (configuration not stated)	·	-25%	·	?	?	10%
CCc1ccc(NC(=O)CCc2c(C)nc3nc(-c4cc(OC)cc(OC)c4)nn3c2C)cc1	·	12%	·	?	9%[46.1 µM]	-8%
CCOC(=O)c1c(NC(=O)c2nc(SCC)ncc2Cl)sc2c1CCCC2	·	-25%	·	0%[46.1 µM]	?	18%
COc1ccc(OC)c(NC(=O)CCN2CCN(c3ccccc3F)CC2)c1	21%	?	-24%	7%	?	2%
CCOC(=O)c1ccc(NC(=O)C(C)N(c2ccc(OCC)cc2)S(C)(=O)=O)cc1 (configuration not stated)	·	-24%	·	-7%[46.1 µM]	8%[46.1 µM]	8%
CCO[C@H](c1cc(OC)cc([N+](=O)[O-])c1OC)[C@H](C)[C@@H](OC)[C@H](C)C=CCC(=O)OC	·	·	·	1%[14.2 µM]	·	·
CCOC(=O)c1ccc(Nc2nc3nonc3nc2Nc2cccc(C)c2C)cc1	·	?	·	?	?	2%
COc1ccc(C(=O)NCCN2Cc3cc(C)ccc3OC(C)C2)c(OC)n1 (configuration not stated)	·	5%	·	·	·	·
CCOc1ccccc1N1CCN(C(=O)c2cc(S(=O)(=O)N3CCCCC3)ccc2C)CC1	-4%	?	-20%	·	·	1%
Cc1c(C(=O)Nc2ccc(F)cc2F)sc2nc3n(c(=O)c12)N=C(c1ccccc1)CS3	·	18%	·	·	17%[46.1 µM]	7%
COc1ccc(CNC(=O)c2cc3c(=O)n(C)c4ccccc4c3n2C)c(OC)c1	·	0%	·	-19%[46.1 µM]	?	6%
CCCOc1cc(CC(=O)NCc2ccco2)ccc1OC	24%	15%	6%	4%	10%	-19%
